{
  "source": "paper PMC11062922",
  "about": "(Nature Chemical Biology, 2023)",
  "set-up_in_all_cases": "species or system human, MV4-11 + K-562 + COLO205 + SK-N-BE2 + OVCAR-8",
  "key": {"CDK16": {"test_system": "CDK16", "conditions": "read-out: apparent Kd, compound concentrations: 100 nM and 1000 nM (sheet 'Samples'), n = 1"}, "CHEK1": {"test_system": "CHEK1", "conditions": "read-out: apparent Kd, n = 1"}, "CSNK1D": {"test_system": "CSNK1D", "conditions": "read-out: apparent Kd, compound concentrations: 100 nM and 1000 nM (sheet 'Samples'), n = 1"}, "EPHA5": {"test_system": "EPHA5", "conditions": "read-out: apparent Kd, n = 1"}, "MARK3": {"test_system": "MARK3", "conditions": "read-out: apparent Kd, n = 1"}, "STK16": {"test_system": "STK16", "conditions": "read-out: apparent Kd, compound concentrations: 100 nM and 1000 nM (sheet 'Samples'), n = 1"}, "STK4": {"test_system": "STK4", "conditions": "read-out: apparent Kd, compound concentrations: 100 nM and 1000 nM (sheet 'Samples'), n = 1"}, "BCR": {"test_system": "BCR", "conditions": "read-out: apparent Kd; compound concentrations:100 nM and 1000 nM (sheet 'Samples'); n = 1"}, "CAMKK2": {"test_system": "CAMKK2", "conditions": "read-out: apparent Kd; compound concentrations:100 nM and 1000 nM (sheet 'Samples'); n = 1"}, "EPHA4": {"test_system": "EPHA4", "conditions": "read-out: apparent Kd; compound concentrations:100 nM and 1000 nM (sheet 'Samples'); n = 1"}, "EPHB2": {"test_system": "EPHB2", "conditions": "read-out: apparent Kd; compound concentrations:100 nM and 1000 nM (sheet 'Samples'); n = 1"}, "EPHB4": {"test_system": "EPHB4", "conditions": "read-out: apparent Kd; compound concentrations:100 nM and 1000 nM (sheet 'Samples'); n = 1"}, "PRKAG2": {"test_system": "PRKAG2", "conditions": "read-out: apparent Kd, n = 1"}, "TNK1": {"test_system": "TNK1", "conditions": "read-out: apparent Kd; compound concentrations:100 nM and 1000 nM (sheet 'Samples'); n = 1"}, "TNK2": {"test_system": "TNK2", "conditions": "read-out: apparent Kd; compound concentrations:100 nM and 1000 nM (sheet 'Samples'); n = 1"}, "MAPK9": {"test_system": "MAPK9", "conditions": "read-out: apparent Kd, n = 1"}, "MAPK10": {"test_system": "MAPK10", "conditions": "read-out: apparent Kd, n = 1"}, "PRKACA": {"test_system": "PRKACA", "conditions": "read-out: apparent Kd; compound concentrations:100 nM and 1000 nM (sheet 'Samples'); n = 1"}, "PRKACB": {"test_system": "PRKACB", "conditions": "read-out: apparent Kd; compound concentrations:100 nM and 1000 nM (sheet 'Samples'); n = 1"}, "[1]": {"conditions": "compound concentrations:100 nM and 1000 nM (sheet 'Samples')"}},
  "note": "Where two headings read alike, the source gives them in different places.",
  "data": [
    {"compound": "O=C(O)C(F)(F)F.O=C(O)C(F)(F)F.O=c1[nH]ccc2nc(N[C@@H]3CCCNC3)nc(Nc3ccc(S(=O)(=O)N4CCOCC4)cc3)c12.O=c1[nH]ccc2nc(N[C@@H]3CCCNC3)nc(Nc3ccc(S(=O)(=O)N4CCOCC4)cc3)c12", "note": "[GSK2177277A]", "values": [
      {"measurement": "potency estimated from few doses", "setting": "CDK16; CATDS: 2.61766261640392E-2", "result": 32, "unit": "nM"},
      {"measurement": "potency estimated from few doses", "setting": "CHEK1; compound concentrations: 100 nM and 1000 nM (sheet 'Samples'), CATDS: 1.19973934343878E-2", "result": 166, "unit": "nM"},
      {"measurement": "potency estimated from few doses", "setting": "CSNK1D; CATDS: 1.4345830153399601E-2", "result": 107, "unit": "nM"},
      {"measurement": "potency estimated from few doses", "setting": "EPHA5; compound concentrations: 100 nM and 1000 nM (sheet 'Samples'), CATDS: 6.3188743096270596E-3", "result": 1690, "unit": "nM"},
      {"measurement": "potency estimated from few doses", "setting": "MARK3; compound concentrations: 100 nM and 1000 nM (sheet 'Samples'), CATDS: 1.6672626063874801E-2", "result": 76.4, "unit": "nM"},
      {"measurement": "potency estimated from few doses", "setting": "STK16; CATDS: 8.3784020222335102E-3", "result": 485, "unit": "nM"},
      {"measurement": "potency estimated from few doses", "setting": "STK4; CATDS: 4.9368785940317003E-2", "result": 11.7, "unit": "nM"}
    ]},
    {"compound": "CC(=O)N[C@@H](Cc1ccc(OP(=O)(O)O)cc1)C(=O)N[C@H]1CCC(=O)N2CCC[C@@H](C(=O)NCc3ccc(Cl)cc3)N2C1=O", "note": "[RO0325308-000]", "values": [
      {"measurement": "potency estimated from few doses", "setting": "BCR", "result": 604, "unit": "nM"},
      {"measurement": "potency estimated from few doses", "setting": "CAMKK2", "result": 1320, "unit": "nM"},
      {"measurement": "potency estimated from few doses", "setting": "CHEK1; [1]", "result": 1950, "unit": "nM"},
      {"measurement": "potency estimated from few doses", "setting": "EPHA4", "result": 843, "unit": "nM"},
      {"measurement": "potency estimated from few doses", "setting": "EPHA5; [1]", "result": 770, "unit": "nM"},
      {"measurement": "potency estimated from few doses", "setting": "EPHB2", "result": 56.3, "unit": "nM"},
      {"measurement": "potency estimated from few doses", "setting": "EPHB4", "result": 59.9, "unit": "nM"},
      {"measurement": "potency estimated from few doses", "setting": "PRKAG2; [1]", "result": 570, "unit": "nM"},
      {"measurement": "potency estimated from few doses", "setting": "TNK1", "result": 468, "unit": "nM"},
      {"measurement": "potency estimated from few doses", "setting": "TNK2", "result": 51.7, "unit": "nM"}
    ]},
    {"compound": "CCn1c(-c2cccnc2O)nc2cnccc21", "note": "[SB-736715]", "values": [
      {"measurement": "potency estimated from few doses", "setting": "CDK16; CATDS: 1.2342830833646699E-2", "result": 2030, "unit": "nM"},
      {"measurement": "potency estimated from few doses", "setting": "MAPK9; compound concentrations: 100 nM and 1000 nM (sheet 'Samples'), CATDS: 1.25360352526476E-2", "result": 1950, "unit": "nM"},
      {"measurement": "potency estimated from few doses", "setting": "PRKAG2; compound concentrations: 100 nM and 1000 nM (sheet 'Samples'), CATDS: 1.6059828940045699E-2", "result": 1130, "unit": "nM"},
      {"measurement": "potency estimated from few doses", "setting": "STK16; CATDS: 1.41773006803768E-2", "result": 1460, "unit": "nM"},
      {"measurement": "potency estimated from few doses", "setting": "STK4; CATDS: 1.39715497774644E-2", "result": 1510, "unit": "nM"}
    ]},
    {"compound": "CS(=O)(=O)CCn1c(=O)c(Oc2ccc(F)cc2F)cc2cnc(NC3CCOCC3)nc21", "note": "[RO5027956-000]", "values": [
      {"measurement": "potency estimated from few doses", "setting": "BCR", "result": 693, "unit": "nM"},
      {"measurement": "potency estimated from few doses", "setting": "CAMKK2", "result": 1270, "unit": "nM"},
      {"measurement": "potency estimated from few doses", "setting": "CHEK1; [1]", "result": 1500, "unit": "nM"},
      {"measurement": "potency estimated from few doses", "setting": "EPHA4", "result": 896, "unit": "nM"},
      {"measurement": "potency estimated from few doses", "setting": "EPHA5; [1]", "result": 751, "unit": "nM"},
      {"measurement": "potency estimated from few doses", "setting": "EPHB2", "result": 720, "unit": "nM"},
      {"measurement": "potency estimated from few doses", "setting": "EPHB4", "result": 519, "unit": "nM"},
      {"measurement": "potency estimated from few doses", "setting": "MAPK10; [1]", "result": 127, "unit": "nM"},
      {"measurement": "potency estimated from few doses", "setting": "MAPK9; [1]", "result": 494, "unit": "nM"},
      {"measurement": "potency estimated from few doses", "setting": "PRKACA", "result": 2090, "unit": "nM"},
      {"measurement": "potency estimated from few doses", "setting": "PRKACB", "result": 977, "unit": "nM"},
      {"measurement": "potency estimated from few doses", "setting": "PRKAG2; [1]", "result": 497, "unit": "nM"},
      {"measurement": "potency estimated from few doses", "setting": "TNK1", "result": 487, "unit": "nM"},
      {"measurement": "potency estimated from few doses", "setting": "TNK2", "result": 521, "unit": "nM"}
    ]},
    {"compound": "CCn1c(-c2nonc2N)nc2c(C#CC(C)(C)O)nc(O[C@@H](CN)c3ccccc3)cc21.O=C(O)C(F)(F)F", "note": "[GSK1007102B]", "values": [
      {"measurement": "potency estimated from few doses", "setting": "MARK3; [1]", "result": 163, "unit": "nM"},
      {"measurement": "potency estimated from few doses", "setting": "PRKACA", "result": 37.5, "unit": "nM"},
      {"measurement": "potency estimated from few doses", "setting": "PRKACB", "result": 41.1, "unit": "nM"},
      {"measurement": "potency estimated from few doses", "setting": "PRKAG2; [1]", "result": 121, "unit": "nM"}
    ]},
    {"compound": "CNCC#Cc1c(F)ccc2c1/C(=C/c1[nH]ccc1OC)C(=O)N2.Cl", "note": "[RO0281601-001]", "values": [
      {"measurement": "potency estimated from few doses", "setting": "CDK16; CATDS: 5.4243920353091599E-2", "result": 173, "unit": "nM"},
      {"measurement": "potency estimated from few doses", "setting": "MAPK9; compound concentrations: 100 nM and 1000 nM (sheet 'Samples'), CATDS: 2.4377657095079101E-2", "result": 1310, "unit": "nM"},
      {"measurement": "potency estimated from few doses", "setting": "MARK3; compound concentrations: 100 nM and 1000 nM (sheet 'Samples'), CATDS: 2.1082964771659999E-2", "result": 2280, "unit": "nM"},
      {"measurement": "potency estimated from few doses", "setting": "STK16; CATDS: 2.5135483463970699E-2", "result": 1180, "unit": "nM"}
    ]},
    {"compound": "c1cnn2ncc(-c3ccnc(Nc4ccc5c(c4)OCCO5)n3)c2c1", "note": "[GW806290X]", "values": [
      {"measurement": "potency estimated from few doses", "setting": "CDK16; CATDS: 2.45493373786023E-2", "result": 989, "unit": "nM"},
      {"measurement": "potency estimated from few doses", "setting": "CSNK1D; CATDS: 2.68711493268559E-2", "result": 761, "unit": "nM"},
      {"measurement": "potency estimated from few doses", "setting": "MAPK10; compound concentrations: 100 nM and 1000 nM (sheet 'Samples'), CATDS: 2.29064571505532E-2", "result": 1230, "unit": "nM"},
      {"measurement": "potency estimated from few doses", "setting": "MAPK9; compound concentrations: 100 nM and 1000 nM (sheet 'Samples'), CATDS: 2.34417692705663E-2", "result": 1140, "unit": "nM"}
    ]}
  ]
}
